According to ChEMBL document CHEMBL1961873, “Compounds: GSK PKIS; Assays: Nanosyn kinase panel” (2012):

biological target: Casein kinase I isoform gamma-3 (Homo sapiens) (UniProt Q9Y6M4); settings: at 0.1 µM
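Note: reported value is the mean percent inhibition of the kinase.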

Chain of Casein kinase I isoform gamma-3 (Homo sapiens) (Q9Y6M4 whole entry, looked up, canonical isoform): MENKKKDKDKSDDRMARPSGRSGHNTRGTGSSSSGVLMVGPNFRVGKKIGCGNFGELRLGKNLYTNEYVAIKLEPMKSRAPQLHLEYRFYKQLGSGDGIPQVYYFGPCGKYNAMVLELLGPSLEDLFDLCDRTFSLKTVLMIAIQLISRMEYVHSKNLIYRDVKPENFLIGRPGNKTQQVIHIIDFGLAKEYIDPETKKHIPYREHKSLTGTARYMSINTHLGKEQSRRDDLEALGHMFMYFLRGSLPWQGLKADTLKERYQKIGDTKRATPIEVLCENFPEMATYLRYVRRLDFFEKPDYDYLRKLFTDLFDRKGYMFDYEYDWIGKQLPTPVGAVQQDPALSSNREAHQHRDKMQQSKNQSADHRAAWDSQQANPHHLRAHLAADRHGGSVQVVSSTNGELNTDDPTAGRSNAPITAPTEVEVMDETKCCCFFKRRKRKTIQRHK

| Compound | inhibition [%] |
| --- | --- |
| COc1cc(/C=N/Nc2ncnc3[nH]ncc23)ccc1O | 3.84 |
| COc1cc(Nc2nccc(Nc3ccc4c(C)n[nH]c4c3)n2)cc(OC)c1OC | 0.39 |
| COc1cc2c(cc1Nc1nc(Nc3ccsc3C(N)=O)c3cc[nH]c3n1)N(C(=O)CN(C)C)CCC2(C)C | 4.29 |
| CCn1c(-c2nonc2N)nc2c(C#CC(C)(C)O)nc(OC[C@H](N)c3ccccc3)cc21 | 1.72 |
| COC(=O)Nc1nc2ccc(S(=O)(=O)c3ccc(NC(=O)Nc4cc(C(F)(F)F)ccc4F)cc3)cc2[nH]1 | 2.17 |
| N#Cc1c(NC(=O)c2ccc(F)cc2)sc2c1CCCC2 | 0.26 |
| CCn1c(-c2nonc2N)nc2c(C#CC(C)(C)O)ncc(OC3CCNCC3)c21 | 2.65 |
| CCn1c(-c2nonc2N)nc2cnc(Oc3cccc(NC(=O)c4ccc(N(C)C)cc4)c3)cc21 | 0.95 |
| Fc1cccc(COc2ccc(Nc3ncnc4sc(-c5ccco5)cc34)cc2Cl)c1 | 3.95 |
| O=S(=O)(CCNCc1ccc(-c2ccc3ncnc(Nc4ccc(OCc5cccc(F)c5)c(Cl)c4)c3c2)o1)c1ccccc1 | 4.59 |
| COc1cccc(-n2ncc3c(N/N=C/c4ccc(F)cc4)ncnc32)c1 | 3.39 |
| NC(=O)c1sc(-n2cnc3ccc(C(F)(F)F)cc32)cc1OCc1ccccc1Br | 1.35 |
| NS(=O)(=O)c1ccc(N/N=C2\C(=O)Nc3ccc4ncccc4c32)cc1 | 1.94 |
| c1ccc(-c2nc3n(c2-c2ccc4c(c2)OCO4)CCC3)nc1 | 0.57 |
| CCNC(=O)O[C@H]1CN[C@H](C#Cc2cc3ncnc(Nc4ccc(OCc5cccc(F)c5)c(Cl)c4)c3s2)C1 | 3.84 |
| COc1ccc(-c2cc(-c3c[nH]nc3-c3ccccn3)ccn2)cc1 | 3.68 |
| Nc1nc(-c2cccc(Cl)c2)c(-c2ccc3ncccc3n2)s1 | 6.72 |

| Compound | inhibition [%] |
| --- | --- |
| Clc1ccc(-c2nn3ncccc3c2-c2ccnc(Nc3ccccc3)n2)cc1 | 1.6 |
| CCN1CCC(CC(=O)Nc2n[nH]c3nnc(-c4cccc(F)c4F)cc23)CC1 | -0.19 |
| CN1CCC(n2cnc(-c3ccc(F)cc3)c2-c2ccnc(N)n2)CC1 | 0.53 |
| CNC(=O)c1cncc(/C=C/c2ccccc2Cl)c1 | 0.25 |
| CC(C)COC(=O)c1ccc2c(c1)/C(=C/Nc1ccc(S(N)(=O)=O)cc1)C(=O)N2 | -3.31 |
| CCN(CC)S(=O)(=O)c1ccc(OC)c(Nc2ncc(-c3ccccc3)o2)c1 | -0.78 |
| COc1ccc(-c2oc3ncnc(N)c3c2-c2ccc(NC(=O)Nc3cc(C(F)(F)F)ccc3F)cc2)cc1 | 0.82 |
| COc1ccc(CNC(=O)c2ccc(-c3cc(-c4nnc(C)o4)ccc3C)cc2)cc1 | 0.01 |
| CC(C)(CO)CNC(=O)c1ccc2c(c1)/C(=N/Nc1ccc(S(N)(=O)=O)cc1)C(=O)N2 | 1.31 |
| Cc1cccc2c1NC(=O)/C2=N\Nc1ccc(S(N)(=O)=O)cc1 | 0.83 |
| Cc1ccc2c(-c3ccnc(Nc4ccccc4)n3)c(-c3ccc(F)cc3)nn2n1 | 7.8 |
| CNC(=O)c1cccc(C#Cc2cncnc2Nc2ccc(OCc3cccc(F)c3)c(Cl)c2)c1 | 2.38 |
| c1cc(-c2cnn3nc(N4CCOCC4)ccc23)nc(NC2CC2)n1 | 2.89 |
| FC(F)(F)c1cccc(-c2nn3ncccc3c2-c2ccnc(Nc3ccc4c(c3)OCCO4)n2)c1 | 1.54 |
| CC1=C(C(=O)Nc2cc(Cl)c3[nH]ncc3c2)C(c2ccc(C(F)(F)F)cc2)CC(=O)N1 (centres undefined) | 1.59 |
| COc1cc(N2CCN(C(C)C)CC2)ccc1Nc1nc(Nc2ccc(F)cc2C(N)=O)c2cc[nH]c2n1 | 14.7 |
| O=C(Nc1n[nH]c2cc(-c3ccc(F)cc3)ccc12)C1CC1 | 1.93 |
